Where “and” joins values, the source holds several entries; their conditions need not be identical. Equal values may be shown once. Records with an inconclusive call do not appear. Values without a mark were called inactive. Calls of active or inactive are those of the source. Calls follow the shape of the dose curve; as a rule, active = well fitted curve in the direction sought with a large enough effect; inconclusive = small, poorly fitted or top-dose-only effect, or another doubt; inactive = no such curve, though single readings can be large; an effect the other way counts as inactive or inconclusive.
Assays:
[1] = molecular target: Cellular tumor antigen p53 (Homo sapiens) (UniProt P04637); experiment: Primary qHTS for small molecule compounds that upregulate eGFP-tagged delta133p53alpha (in N-terminal) cells. (AID 2060322); conditions: NCI-H358 eGFP-delta133p53alpha fluorescence, 24 h; activation: hits give high values; also: nearly all actives have a fitted effect of over 75% in size; also: potency is read from the fitted curve at half-maximal effect;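 as to activation: cells pre-induced with doxycycline then dosed without doxycycline; series mostly up to about 56 µM; 0% = DMSO vehicle and 100% = reference activator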
Cellular tumor antigen p53 (Homo sapiens), sequence (P04637 whole entry, looked up): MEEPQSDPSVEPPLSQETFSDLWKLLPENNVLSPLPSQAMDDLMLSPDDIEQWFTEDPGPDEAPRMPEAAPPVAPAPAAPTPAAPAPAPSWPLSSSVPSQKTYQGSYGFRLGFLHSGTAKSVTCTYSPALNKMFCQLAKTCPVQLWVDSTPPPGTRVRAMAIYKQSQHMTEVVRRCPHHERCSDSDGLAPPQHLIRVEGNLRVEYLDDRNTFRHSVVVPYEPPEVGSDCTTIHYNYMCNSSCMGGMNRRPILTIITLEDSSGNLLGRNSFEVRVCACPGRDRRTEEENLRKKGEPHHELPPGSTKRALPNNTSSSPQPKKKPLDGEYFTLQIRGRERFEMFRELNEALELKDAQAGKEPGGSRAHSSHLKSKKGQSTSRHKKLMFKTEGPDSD
Method in brief: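 NCI-H358 cells pre-induced 24 h with 10 ng/ml doxycycline for eGFP-delta133p53alpha, plated dox-free and exposed 24 h at 37C to titrated compounds. Fixed, Hoechst-stained; gated GFP peak intensity by laser scanning cytometry, normalized to DMSO (0%) and 57.5 uM 5-azacytidine (100%).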

[2] = molecular target: Aldehyde dehydrogenase, mitochondrial (Homo sapiens) (UniProt P05091); experiment: qHTS for Inhibitors of the Aldehyde Dehydrogenase Family (ALDH2) Primary screen (AID 2061308);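 also: plate controls were vehicle for no effect and reference inhibitor for full effect; nearly all actives have a fitted effect of over 55% in size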
[3] = molecular target: Retinaldehyde dehydrogenase 3 (Homo sapiens) (UniProt P47895); experiment: qHTS for Inhibitors of the Aldehyde Dehydrogenase Family (ALDH1A3) Primary screen (AID 2061315); also: potency is read from the fitted curve at half-maximal effect;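 as to activity change, negative = inhibition: plate controls were DMSO vehicle for no effect and reference inhibitor for full effect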
[4] = BET inhibitor-based combinations targeting novel dependencies in MECOM-rearranged (r) AML: SET-2 cell line (AID 2202231); conditions: SET-2 AML cells viability, CellTiter-Glo luminescence, 48 h; viability: hits give low values, concentration not given here; also: nearly all actives have a fitted effect of over 35% in size; also: potency is read from the fitted curve at half-maximal effect;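 as to viability: plate controls were DMSO treated cells for no effect and wells without cells for full effect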
Method in brief: (§1)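 Here, 11-point titrations of each agent were applied to 500 seeded cells and incubated 48 hr; CellTiter-Glo signal, scaled against DMSO and empty wells, was integrated as AUC, then Z-scored within the individual line.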

[5] = BET inhibitor-based combinations targeting novel dependencies in MECOM-rearranged (r) AML: MV-4-11 cell line (AID 2202233); also: nearly all actives have a fitted effect of over 45% in size; also: potency is read from the fitted curve at half-maximal effect
Method in brief: (§2)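 Normalized to DMSO and empty-well controls, the luminescence data from CellTiter-Glo after 48 hr drug exposure were fitted across 11 concentrations. Reported metrics are area under the dose-response curve and its Z-transformed form.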

[6] = BET inhibitor-based combinations targeting novel dependencies in MECOM-rearranged (r) AML: HNT-34 cell line (AID 2202234); also: nearly all actives have a fitted effect of over 35% in size; also: potency is read from the fitted curve at half-maximal effect
Method in brief: as §2

[7] = BET inhibitor-based combinations targeting novel dependencies in MECOM-rearranged (r) AML: UCSD-AML1 cell line (AID 2202235); also: nearly all actives have a fitted effect of over 40% in size; also: potency is read from the fitted curve at half-maximal effect
Method in brief: as §2

[8] = BET inhibitor-based combinations targeting novel dependencies in MECOM-rearranged (r) AML: AML-191 cell line (AID 2202236; also: nearly all actives have a fitted effect of over 35% in size; also: potency is read from the fitted curve at half-maximal effect)
Method in brief: as §1

[9] = BET inhibitor-based combinations targeting novel dependencies in MECOM-rearranged (r) AML: AML-194 cell line (AID 2202237; also: nearly all actives have a fitted effect of over 40% in size; also: potency is read from the fitted curve at half-maximal effect)
Method in brief: as §1

[10] = molecular target: Retinaldehyde dehydrogenase 3 (Homo sapiens) (UniProt P47895); experiment: qHTS for Inhibitors of the Aldehyde Dehydrogenase Family (ALDH1A3) Validation screen (AID 2061312); also: potency is read from the fitted curve at half-maximal effect; nearly all actives have a fitted effect of over 45% in size
[11] = BET inhibitor-based combinations targeting novel dependencies in MECOM-rearranged (r) AML: OCI-AML3 cell line (AID 2202232); conditions: Potency: OCI-AML3 viability; also: nearly all actives have a fitted effect of over 35% in size; also: potency is read from the fitted curve at half-maximal effect
Method in brief: as §1

With `CC(C)[C@]12O[C@H]1[C@@H]1O[C@]13[C@]1(O[C@H]1C[C@H]1C4=C(CC[C@@]13C)C(=O)OC4)[C@@H]2O` the Potency [1] was 0.269 µM (active), the Potency [2] was “inactive” and the Potency [3] was “inactive”. For the same molecule, the Potency [4] was 0.059 µM (active), the Potency [5] was 0.0372 µM (active) and the Potency [6] was 0.0742 µM (active). The Potency [7] was 0.0417 µM (active), the Potency [8] was 0.0372 µM (active) and the Potency [9] was 0.0468 µM (active).

In the case of `Oc1ccc2c3c1O[C@H]1[C@H](N(CCCl)CCCl)CC[C@@]4(O)[C@@H](C2)N(CC2CC2)CC[C@]314`, the activation [1] is reported as -14.3%, the activity change, negative = inhibition [2] is reported as -5.73% [at 11.2 µM] and the activity change, negative = inhibition [3] is reported as -18.8% [at 11.2 µM].

In the case of `CC(C)OC(=O)c1ccnc2cc(C(OCCN3CCCCC3)c3ccccc3Cl)sc12` (stereo not drawn), the activation [1] is reported as -11.2% and the Potency [3] is reported as “inactive”.

For `CN1[C@H]2C[C@H](OC(=O)[C@H](CO)c3ccccc3)C[C@@H]1[C@@H](O)C2`, the activation [1] was 1.67%, the Potency [2] was “inactive” and the Potency [3] was “inactive”.

With `CCC(C)/C=C(C)/C=C/C1=CC2=C(Cl)C(=O)C(C)(OC(C)=O)C(=O)C2=CO1` (stereo not drawn) the activation [1] was -16% and the Potency [3] was “inactive”.

For `CNc1ccc2oc(C[C@H]3O[C@@]4(CC[C@H]3C)O[C@H](C(C)C(=O)c3ccc[nH]3)[C@H](C)C[C@H]4C)nc2c1C(=O)O` (stereo partly drawn), the Potency [1] was 19 µM (active), the Potency [10] was 14.1 µM (active) and the Potency [3] was 11.2 µM (active).

With `CC1=CC2OC3CC(O)[C@](C)([C@@]2(C)C(O)C1=O)[C@]31CO1` (stereo partly drawn) the Potency [1] was 21.3 µM (active), the Potency [2] was “inactive” and the Potency [3] was “inactive”.

In the case of `Fc1cc(F)c2c(c1)[C@H]1C=CC[C@H]1C(c1cccnc1)N2` (stereo partly drawn), the activation [1] is reported as 2.39%, the Potency [2] is reported as “inactive” and the Potency [3] is reported as “inactive”.

For `CN1C(=O)[C@]23CC4C(C)(C)[C@@]5(C[C@@]41CN2CC[C@@]3(C)O)C(=O)Nc1c5ccc2c1OC=CC(C)(C)O2` (stereo partly drawn), the activation [1] was -19.1% and the Potency [3] was “inactive”.

In the case of `C[C@H](Nc1ncnc2nc[nH]c12)c1nc2ccc(F)cc2c(=O)n1-c1ccccc1`, the activation [1] is reported as 11.6%, the Potency [2] is reported as “inactive” and the Potency [3] is reported as “inactive”. For the same molecule, the Potency [8] was 5.25 µM (active).

In the case of `COC[C@@H](NC(C)=O)C(=O)NCc1ccccc1`, the activation [1] is reported as -5.83%, the Potency [5] is reported as “inactive” and the Potency [7] is reported as “inactive”. The Potency [8] was “inactive” and the Potency [9] was “inactive”.

With `O=c1[nH]c2ccccc2n1C1CCN(Cc2ccc(-c3[nH]c4cc5ncnc5cc4nc3-c3ccccc3)cc2)CC1` the activation [1] was 5.59%, the viability [4] was 104% and the Potency [11] was 9.34 µM (active). For the same molecule, the Potency [5] was 14.8 µM (active).

With `Clc1ccc(N2C[C@H]3CC[C@@H](C2)N3)nn1` the activation [1] was -0.333% and the Potency [3] was “inactive”.

With `C[C@]12Cc3cn[nH]c3C[C@@H]1CC[C@@H]1[C@@H]2CC[C@@]2(C)[C@H]1CC[C@]2(C)O` the activation [1] was -21.8%, the viability [4] was 57.3% and the Potency [5] was 0.742 µM (active). For the same molecule, the Potency [7] was “inactive” and the Potency [8] was “inactive”.

In the case of `CC(C)(C)c1cc(C=C(C#N)C#N)cc(Br)c1O`, the activation [1] is reported as 19.6%, the Potency [11] is reported as 23.5 µM (active) and the Potency [5] is reported as 18.6 µM (active). The Potency [6] was 16.6 µM (active) and the Potency [8] was 18.6 µM (active).

In the case of `C[C@](O)(COc1ccc(C#N)cc1)C(=O)Nc1ccc(C#N)c(C(F)(F)F)c1`, the activation [1] is reported as -20%, the Potency [5] is reported as “inactive” and the Potency [9] is reported as “inactive”.

In the case of `CN1[C@H]2CC(O)C[C@H]1[C@H]1O[C@H]12` (stereo partly drawn), the activation [1] is reported as -21%, the viability [4] is reported as 118% and the Potency [11] is reported as “inactive”. For the same molecule, the Potency [5] was “inactive”, the Potency [8] was “inactive” and the Potency [9] was “inactive”.

With `O=S(=O)(CC1CS1)c1ccc(Oc2ccccc2)cc1` (stereo not drawn) the activation [1] was -10.4%, the Potency [11] was 16.6 µM (active) and the Potency [5] was 11.8 µM (active). The Potency [6] was 20.9 µM (active).

With `CN[C@@H]1Cc2cccc3[nH]c(=O)n(c23)C1` the activation [1] was 31.7%, the viability [4] was 120% and the Potency [11] was “inactive”. The Potency [5] was “inactive”, the Potency [6] was “inactive” and the Potency [8] was “inactive”. For the same molecule, the Potency [9] was “inactive”.

With `CC(C)(O)C(=O)Nc1ccc([N+](=O)[O-])c(C(F)(F)F)c1` the activation [1] was -14.4%, the Potency [4] was 23.5 µM (active) and the Potency [5] was 16.6 µM (active). The Potency [7] was “inactive”.

For `C[C@]12CC[C@H]3[C@@H](CCC4=CC(=O)CC[C@@]43C)[C@H]1CC[C@H]2OC(=O)CCC1CCCC1`, the activation [1] was 28.3%, the Potency [11] was “inactive” and the Potency [6] was “inactive”. The Potency [7] was “inactive” and the Potency [9] was “inactive”.

In the case of `O=C(O)CCCc1ccc(N(CCCl)CCCl)cc1`, the activation [1] is reported as 7.53% and 20.9%, the Potency [5] is reported as “inactive” and the Potency [7] is reported as 2.95 µM (active).

With `CCOC(=O)c1c(C(C#N)=CN)c2ccc(Cl)c(Cl)c2n1C` the activation [1] was -1.37%, the viability [4] was 114% and the Potency [11] was “inactive”. The Potency [7] was “inactive”, the Potency [8] was “inactive” and the Potency [9] was “inactive”.

For `COC1(CS(=O)c2ccccc2)CCN(CCc2c[nH]c3ccc(F)cc23)CC1` (stereo not drawn), the activation [1] was -25%, the viability [4] was 110% and the Potency [7] was “inactive”. The Potency [8] was “inactive” and the Potency [9] was “inactive”.

With `c1ccc2c(CN3CCNCC3)cccc2c1` the activation [1] was 12.1%, the viability [4] was 115% and the Potency [5] was “inactive”. The Potency [8] was “inactive” and the Potency [9] was “inactive”.

In the case of `O=C1CC[C@@]2(O)[C@H]3Cc4ccc(O)c5c4[C@@]2(CCN3CC2CC2)[C@H]1O5`, the activation [1] is reported as -5.99% and 2.51%, the viability [4] is reported as 123% and the Potency [11] is reported as “inactive”. The Potency [7] was “inactive” and the Potency [9] was “inactive”.

Source: PubChem BioAssay (NCATS)
